FBA Mtb inh = Mtb fructose-bisphosphate aldolase inhibition. P9WQA3. purified M. tuberculosis FBA, fluorescence read-out. inhibition, % at 1 µM. actives 2.3% (n = 360,000); in the data active = inhibition above about 27%
Target sequence (P9WQA3 whole entry, looked up): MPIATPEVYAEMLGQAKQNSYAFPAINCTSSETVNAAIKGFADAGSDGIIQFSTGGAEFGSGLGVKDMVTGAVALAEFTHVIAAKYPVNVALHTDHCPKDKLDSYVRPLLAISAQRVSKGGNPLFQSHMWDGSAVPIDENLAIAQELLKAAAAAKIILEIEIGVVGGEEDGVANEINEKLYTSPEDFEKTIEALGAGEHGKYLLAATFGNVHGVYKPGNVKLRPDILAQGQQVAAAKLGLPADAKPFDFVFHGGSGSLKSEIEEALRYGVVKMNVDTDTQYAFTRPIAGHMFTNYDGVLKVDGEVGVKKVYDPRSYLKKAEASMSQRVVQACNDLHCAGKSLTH
BoNT A protease = inhibitors of Botulinum neurotoxin A light chain protease; AID 588499; inhibition, % at 10 µM; multiplex microsphere protease substrate cleavage, flow cytometry; actives 0.17% (n = 360,000)
Bead autofluor = counter-screen for toxin protease inhibitors: compound fluorescence | fluorescence intensity (concentration not given with the values) | actives 3.1% (n = 360,000) | compound autofluorescence counterscreen, microsphere flow cytometry; active compounds read high; in the data active = fluorescence intensity above about 16000; inconclusive = no clear call, values can overlap the other calls
BoNT-F LC inh = BoNT F light chain protease inhibition. AID 588497. actives 0.22% (n = 360,000). Multiplex microsphere protease cleavage assay, flow cytometry. inhibition, % at 10 µM; in the data active = inhibition above about 35%, passing the limit was not always enough; inconclusive = no clear call, values can overlap the other calls
GDH-TPI inh = GDH-TPI coupled enzyme inhibition counter-screen; actives 1.2% (n = 360,000); inhibition, % at 4.8 µM; GDH-TPI coupled enzyme counterscreen, NADH absorbance; in the data active = inhibition above about 30%
Anthrax LF inh2 = inhibitors of Bacillus anthracis lethal factor protease | multiplex microsphere protease cleavage assay, LF | inhibition, % at 10 µM | actives 0.12% (n = 360,000)
Hits are given with their value; 0 = inactive; ? = inconclusive; - = no result shown; + = active, no number. Most compounds without a hit are left out; they make up all but 6.6% or so of the library. Rule as the data show it, unless noted: active = inhibition above about 30%; inconclusive = no clear call, values can overlap the other calls; inactive = below that.

SMILES	FBA Mtb inh	BoNT A protease	Bead autofluor	BoNT-F LC inh	GDH-TPI inh	Anthrax LF inh2
O=C(Nc1ccc2c(c1)nc1n2CCN(C2CCCCC2)C1)c1ccco1	0	0	0	0	0	0
Cc1ccc2c(c1)N(CC(=O)Nc1nccs1)C(=O)CO2	0	0	0	0	0	0
CCN(C(=O)COC(=O)c1ccccc1NCc1ccco1)c1c(N)n(Cc2ccccc2)c(=O)[nH]c1=O	142.3	0	0	0	0	0
Cc1c2c(n3c(nc4ccccc43)c1C#N)N(CCCN(C)C)CC2	140.5	0	0	0	0	0
CN(C)c1ccc(NC(=O)CC2NCCNC2=O)cc1 (configuration not stated)	0	?	21583	0	0	0
O=c1c2ccccc2ccc2ccccc12	0	0	0	0	0	0
CCC(C)Sc1cccc(-c2nc3cnccn3c2NC2CCCCC2)c1 (configuration not stated)	0	0	0	0	0	0
CC(=O)c1ccc(-n2c(C)ccc2-c2ccccc2)cc1	0	0	23002	0	0	0
Cc1cc(NC(=O)c2cnn3c(C(F)(F)F)cc(-c4ccc(Br)cc4)nc23)no1	0	0	23282	0	0	0
Cc1noc(C)c1C(=O)OCC(=O)/C=C1/N(C)c2ccccc2C1(C)C	0	0	0	0	0	0
O=C(Nc1ccc(Br)cc1)c1cccnc1N1CCCCC1	0	0	21086	0	0	0
Cc1cccc(OCc2nnc(SCC(=O)N(C(C)C)C(C)C)n2Cc2ccco2)c1C	0	0	16236	0	0	0
CC(=O)Nc1cccc(-c2nc3ccccc3[nH]2)c1	0	0	0	0	0	0
CCn1c(CSc2nc3ccccc3s2)nnc1SCC(=O)c1ccc2c(c1)OCCO2	0	0	0	0	0	0
Cc1ccc(/C=N/NC(=O)c2ccc(NC(=O)c3ccccc3Cl)cc2)o1	0	0	0	0	49.1	0
COc1cc(C#Cc2ccc3cc(CCO)oc(=O)c3c2)cc(OC)c1	0	0	0	0	36.2	0
O=C(CSc1ccc2ccccc2c1)NC1CCCc2ccccc21 (configuration not stated)	0	0	0	0	0	0
Cc1c(CC(=O)N2CCC(C(=O)O)CC2)c(=O)oc2cc3c(cc12)CCC1(CCCCC1)O3	+	0	0	0	41.2	0
COc1ccc(CN2C(=O)CC(=O)NC2=O)cc1	0	?	21705	0	0	0
CCC(Sc1nc2cc3c(cc2c(=O)n1Cc1ccco1)OCO3)C(=O)Nc1cccc(OC)c1 (configuration not stated)	0	0	21154	0	0	0
O=C(C[C@H]1C/C=C\C[C@H](NC(=O)OCC2c3ccccc3-c3ccccc32)C(=O)OC[C@@H]2CCCN2C1=O)NCCO	0	0	0	0	0	0
C=C1C2=C(C(=O)N1OC)[C@@H](O)[C@@](C)(O)[C@@H](CCCCC)O2	0	0	0	0	-	0
N#CCc1c(C#N)c(N)nc(Nc2ccccc2)c1C#N	0	0	0	0	31	0
N#CC(C#N)=C1C=C2C=C(N3CCOCC3)CCC2CC1 (configuration not stated)	0	0	26074	0	0	0
Cc1oc2c(CN3CCCC3)c(O)ccc2c(=O)c1-c1ccccc1	118	0	0	0	0	0
SMILES	FBA Mtb inh	BoNT A protease	Bead autofluor	BoNT-F LC inh	GDH-TPI inh	Anthrax LF inh2
Cc1nn(-c2cccc(C(F)(F)F)c2)c(=O)c2ccccc12	0	0	0	0	0	0
N#C/C(=N\Nc1cc(Cl)cc(Cl)c1)c1nnc2n1CCCCC2	0	0	0	0	32.7	0
C=C(C)[C@@H]1CC=C(CN2CCC(CCOC)(C(=O)OCC)CC2)CC1	0	0	0	0	0	0
Cc1cc(C)nc(N2CCCC(C(=O)Nc3ccc4c(c3)OCO4)C2)n1 (configuration not stated)	0	0	20510	0	0	0
CN1CCN(c2cccc3c2S(=O)(=O)N[C@@H](Cc2ccccc2)CO3)CC1	-	0	0	0	-	0
COc1cccc(C(=O)N2[C@H](COCc3ccccc3)C=CS2(=O)=O)c1	0	0	0	0	-	0
COc1cc(/C=N/n2c(-c3ccccc3)n[nH]c2=S)ccc1O	0	0	0	0	0	0
O=C(CSc1nnc(COc2ccc(Cl)cc2)o1)NC1CC2CCC1C2 (configuration not stated)	0	0	0	0	0	0
O=C(CCCN1C(=O)c2ccccc2C1=O)Oc1ccc(F)cc1	0	0	23354	0	0	0
CCn1cc(CN2CCC(n3nccc3NC(=O)c3ccc(OC)cc3)CC2)cn1	0	0	0	0	0	0
CCCCOc1nc(N)nc(-c2ccccc2)n1	0	0	22127	0	0	0
Cc1ccc(-c2noc(CCCC(=O)N3CCOCC3)n2)cc1	0	0	20543	0	0	0

Screens deposited in PubChem by several laboratories.
